Records with an inconclusive call do not appear. Activity calls are given as the source filed them. Calls follow the shape of the dose curve; as a rule, active = well fitted inhibition curve with a large enough effect; inconclusive = small, poorly fitted or top-dose-only effect, or another doubt; inactive = flat fitted curve, though single readings scatter.
biological target: D(2) dopamine receptor (Homo sapiens) (UniProt P14416); experiment: HTS Assay for Allosteric Antagonists of the Human D2 Dopamine Receptor: SAR in D2 Beta Arrestin Assay; conditions: DiscoveRx PathHunter D2 beta-arrestin recruitment, luminescence
Sequence (P14416 whole entry, looked up): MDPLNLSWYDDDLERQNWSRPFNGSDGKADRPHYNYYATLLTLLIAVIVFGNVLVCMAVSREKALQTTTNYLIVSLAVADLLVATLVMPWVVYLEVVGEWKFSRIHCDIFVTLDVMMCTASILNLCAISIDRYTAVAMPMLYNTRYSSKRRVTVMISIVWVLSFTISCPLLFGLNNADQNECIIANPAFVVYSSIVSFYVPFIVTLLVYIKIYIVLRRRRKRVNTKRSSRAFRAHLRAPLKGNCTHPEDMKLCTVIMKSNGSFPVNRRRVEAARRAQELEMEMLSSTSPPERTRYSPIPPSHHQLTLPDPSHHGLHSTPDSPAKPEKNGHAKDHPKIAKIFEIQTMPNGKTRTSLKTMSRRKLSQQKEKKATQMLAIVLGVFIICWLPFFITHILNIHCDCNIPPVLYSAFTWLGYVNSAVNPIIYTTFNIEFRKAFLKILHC
Text: There is great interest in identifying small molecule ligands for G-protein coupled receptors (GPCRs) as nearly 50% of all FDA-approved drugs target these important receptor proteins. […] Amongst the dopamine receptors (DARs), the D2 is arguably one of the most validated drug targets in neurology and psychiatry. For instance, all receptor-based antiparkinsonian drugs primarily work via stimulating the D2 DAR, whereas all FDA-approved antipsychotic agents are antagonists of this receptor. The D2 DAR is also therapeutically targeted in other disorders such as restless legs syndrome, tardive dyskinesia, Tourette's syndrome, and hyperprolactinemia. […] This is an orthogonal assay to test the lead compounds against the D2 receptor, using a beta arrestin assay. NIH Molecular Libraries Probe Production Network [MLPCN] NIH Chemical Genomics Center [NCGC] Grant: NS0676421 PI Name: David Sibley, National Institutes of Neurological Disorders and Stroke
DiscoveRx D2 cells were thawed from frozen stock and seeded at 2,100 cells/ 3 uL/well media (DiscoveRx Plating Reagent 2) with MultiDrop Combi dispenser (Thermo Scientific, Logan, UT) onto white tissue culture treated 1536-well Aurora plates (Brooks Automation, Chelmsford, MA) and allowed to attach overnight at 37 deg C, 5% CO2. Next, 23 nL/well of compound solutions in DMSO were added with a pintool transfer (Kalypsis, San Diego, CA). As the positive control, 1 uL/well dopamine (EC100, 57 uM final concentration) diluted in buffer (HBSS + 10 mM HEPES + SMB + 0.1% Tween-20) was dispensed to 1 column of each plate. The rest of the plate was dispensed with buffer only, 1 uL/well as well. The cells were stimulated by compounds or dopamine control for 90 minutes at 37 deg C, 5% CO2, after which 1.5 ul/well of DiscoveRx detection reagent was added with BioRAPTR FRD dispenser. The detection reagent was prepared by mixing of Galacton Star Substrate, Emerald II solution and PathHunter buffer (supplied by the assay kit) together at 1:5:19 proportion accordingly just prior to dispensing. The plates were incubated at ambient temperature for 1 hour and then the luminescent signal was read on ViewLux plate reader (PerkinElmer, Waltham, MA).

Potency, active:
CN1C(=O)c2ccccc2[S@](=O)c2ccc(C(=O)NCc3ccc(Cl)cc3)cc21 2.89 µM
CCN1C(=O)c2ccccc2[S@](=O)c2ccc(C(=O)N[C@H](C)c3ccc4ccccc4c3)cc21 2.89 µM
CN1C(=O)c2ccccc2[S@](=O)c2ccc(C(=O)NCc3ccc(Br)cc3)cc21 1.02 µM
CN1C(=O)c2ccccc2[S@](=O)c2ccc(C(=O)NCc3cccnc3)cc21 2.89 µM
CCN1C(=O)c2ccccc2S(=O)c2ccc(C(=O)NCc3ccc(OC)cc3)cc21 (configuration not stated) 2.89 µM
CN1C(=O)c2ccccc2[S@](=O)c2ccc(C(=O)NCCc3cccs3)cc21 0.725 µM
CN1C(=O)c2ccccc2[S@](=O)c2ccc(C(=O)NCCN3CCCC3)cc21 0.363 µM
CCN1C(=O)c2ccccc2[S@](=O)c2ccc(C(=O)NCc3ccc(F)cc3)cc21 0.576 µM
CCN1C(=O)c2ccccc2[S@](=O)c2ccc(C(=O)N[C@H](C)c3ccc(Br)cc3)cc21 1.29 µM
CN1C(=O)c2ccccc2S(=O)c2ccc(C(=O)NCCc3cccs3)cc21 (configuration not stated) 0.913 µM
CCN1C(=O)c2ccccc2[S@](=O)c2ccc(C(=O)NCc3ccc(OC)cc3)cc21 1.15 µM
CCN1C(=O)c2ccccc2[S@](=O)c2ccc(C(=O)NCc3ccc(C#N)cc3)cc21 0.257 µM

Source: PubChem BioAssay AID624495 (National Center for Advancing Translational Sciences (NCATS), 2012)
